# Results as given in ChEMBL document CHEMBL3988442, “University of Dundee, Small-Polar-MMV Screening Library” (2021).
# Target: Shiga toxin 2 (Escherichia coli O157:H7) (UniProt P09385+P09386)
# Test: E. coli 0.157:H7 Shiga Toxin SOP - stx2 screening assay
# Format: functional
# Parameters: scale not given: direction of the effect not stated beside the values
# Conditions: 30 µM
row,Structure (SMILES),Percent Effect [%]
1,CCn1cnnc1CNC(=O)NCC(c1cccs1)N1CCCC1 (stereo not given),-4.89
2,COc1cccc(CNc2cnn(C)c(=O)c2Cl)c1,11.4
3,CNC(=O)C1Cn2ccnc2C2(CCN(CCF)CC2)O1 (stereo not given),-8.7
4,Cn1cnc2c1C(COCc1cccnc1)N(Cc1ccccn1)CC2 (stereo not given),-18.6
5,Cc1noc(C(C)C)c1C(=O)N1CCOCC1CC(=O)c1ccco1 (stereo not given),-4.27
6,O=C1NCCN(CC2CC2)C12CCN(Cc1ccc3c(c1)OCO3)CC2,-21.2
7,CC(=O)N1CCOC(c2cc(N3CC(O)C3)nc(C)n2)C1 (stereo not given),6.14
8,O=C(NCC(=O)N1CCCCC1)c1ccoc1,-16.3
9,Cc1nccc([C@H]2C[C@@H]3CCN(S(=O)(=O)N(C)C)C[C@H]3O2)n1,6.66
10,CC(=O)c1cccc(OCCCC(=O)N(C)CCc2ccncc2)c1,-45.6
11,O=C1COc2ccc(C(=O)NS(=O)(=O)c3ccc(F)cc3F)cc2N1,17.8
12,CCO[C@@H]1CCN(C(=O)c2ccc[nH]2)[C@@H]1Cc1cnn(C)c1,5.04
13,CC(C)C1CN(C(=O)c2ccc(N3CCCC3)nc2)CCS1 (stereo not given),-43
14,Cc1nc(-c2ccccc2)sc1C(=O)NCCNc1ncccn1,28.3
15,Cc1ccc(N2CC[C@H](OCC3CC3)[C@@H]2Cc2cnn(C)c2)nn1,-6.34
16,CSCCC(=O)N1CCCC1c1ccsc1 (stereo not given),4.03
17,CCc1nnc2n1CCN(C(=O)CN(C)Cc1ccccc1)C2,15.9
18,O=C(Nc1nncs1)NC1CCc2ccccc21 (stereo not given),-33.6
19,Cc1cc(C(=O)N2CCc3nnc(N)cc3C2)c(C)n1C1CC1,-1.08
20,CCc1nnc2n1CCN(C(=O)c1ccc3nc(C)c(C)nc3c1)C2,7.1

row,Structure (SMILES),Percent Effect [%]
1,Cc1nc(C2CCCN2C(=O)c2ccccc2)ncc1C(N)=O (stereo not given),-6.25
2,Cc1nc(C)n(CC2CCCN2Cc2nc(N)c3ccccc3n2)n1 (stereo not given),-29.4
3,Cc1cnn(CC2CN(c3ncnc4ccccc34)CCO2)c1 (stereo not given),6.94
4,CCC(=O)NC1CCN(c2cccc(CC)c2)CC1,5.5
5,CNC(=O)[C@H]1C[C@@H]2CN(C(=O)Nc3ccc(F)cc3)C[C@H]1O2,-24.2
6,CCc1nnc2n1CCN(Cc1ccc3c(c1)OCCO3)C2,15.5
7,CCCNC(=O)c1sccc1N(C)S(=O)(=O)c1ccc(Cl)cc1,-24.4
8,O=C(Nc1ccnc(OC2CCOC2)c1)C1CCC1 (stereo not given),-20.1
9,CC(NC(=O)NCCn1ccnc1)c1ccc2c(c1)NC(=O)CO2 (stereo not given),5.67
10,CCOC(=O)N1CCN(Cc2ccc(OCc3nccn3C)cc2)CC1,-21.9
11,CCc1cnc(CN(C)C2CCN(CCc3cccs3)C2)o1 (stereo not given),23.3
12,Cc1cc(CNc2ccc(C(=O)N3CCCC(C)C3)cc2C)no1 (stereo not given),11.6
13,CCO[C@@H]1CC[C@H]2[C@H]1OCCN2C(=O)C1CCOCC1,8.02
14,CS(=O)(=O)N1CCC(c2nnc3ccc(C(=O)N4CCCC4)cn23)C1 (stereo not given),-10.4
15,c1ccc(Oc2cc(CNCC3CNc4ccnn4C3)ccn2)cc1 (stereo not given),-36.5
16,CC(C)c1nc(C2CCCN(C(=O)CCCn3cncn3)C2)no1 (stereo not given),9.71
17,FC1(F)CCN(Cc2cccnc2)CC12CCN(c1ccccn1)C2 (stereo not given),4.74
18,CN(C)c1ccc(CCCNC(=O)Nc2ccc(C#N)cc2)cc1,-44.4
19,CN(Cc1cnn(C)c1)C(=O)NC1CCN(Cc2ccccn2)CC1,-5.06
20,COCCC(=O)N1CCN(C)c2ncccc2C1,-19.6
